Data on 20 compounds can be found in PubChem BioAssay.

Test [1] in a line: antimalarial activity against Dd2 strain (AID 2302;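 active = growth inhibition above 50% at the single 2 µM test dose, taken to imply half-maximal potency below 2 µM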;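 also: 0% = DMSO untreated growth and 100% = chloroquine plus artemisinin killed control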). Particulars: P. falciparum Dd2 in RBCs, LDH growth readout, 72 h; at 2 µM; active compounds read high.
Test [2] can be described thus: human hepatoma cell viability loss – ATP luminescence, cytotoxicity control for P. falciparum antimalarial project, primary screen (AID 2303;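 active = inhibition above 50%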;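 also: 0% = DMSO wells and 100% = digitonin-killed cells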). Particulars: HepG2 viability, 24-48 h, at 10 µM, active compounds read high.
Test [3] concerns the target L-lactate dehydrogenase (Plasmodium falciparum (isolate CDC / Honduras)) (UniProt Q27743). Nature of the test: PfLDH activity inhibition – cell lysate, 3D7 strain, counter-screen for P. falciparum growth inhibition project (AID 2304).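 Also: 0% = vehicle and 100% = reference inhibitor.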 Particulars: P. falciparum 3D7 crude extract, LDH APAD/NBT absorbance; at 2 µM; active compounds read high. A general note: The purpose of a counterscreen is to sort out artefacts and off-target activity.

Test [4] in a line: inhibition of 3D7 malaria parasite growth – strain 3D7 (AID 2306).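 Also: 0% = DMSO wells and 100% = chloroquine plus artemisinin control wells.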 Particulars: P. falciparum 3D7 erythrocytic growth, LDH absorbance, 72 h; at 2 µM; active compounds read high.
For test [5], the target named is Calcium-dependent protein kinase 1 (Plasmodium falciparum (isolate 3D7)) (UniProt P62344). Nature of the test: PfCDPK1 kinase inhibitors, biochemical, TCAMS library (AID 1159585; cut-off not given, nearly all actives have IC50 up to about 0.98 µM;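 also: inhibitors leave more ATP so luminescence rises with inhibition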). Particulars: recombinant PfCDPK1, Kinase-Glo ATP depletion luminescence.
Test [6] has as its target Plasmodium falciparum protein kinase 6 (PK6, PF3D7_1337100) (UniProt Q8IDW1). Nature of the test: PfPK6 kinase inhibitors, biochemical, TCAMS library (AID 1159586). Particulars: recombinant PfPK6, Kinase-Glo ATP depletion luminescence. In general terms: Kinase-Glo measures the ATP left after a reaction by luminescence.
The target of test [7] is Protein kinase 7 (PK7), Plasmodium falciparum 3D7 (PF3D7_0213400) (UniProt Q7YTF7). Nature of the test: inhibition of Plasmodium PK7 catalytic activity – biochemical, TCAMS antimalarial set, Kinase-Glo luminescence (AID 1159587). Particulars: recombinant PfPK7, Kinase-Glo ATP depletion luminescence.
Test [8] addresses Calcium-dependent protein kinase 4 (Plasmodium falciparum (isolate 3D7)) (UniProt Q8IBS5). Nature of the test: PfCDPK4 kinase inhibitors, biochemical, TCAMS library (AID 1159588; cut-off not given, nearly all actives have IC50 up to about 0.91 µM). The following applies: recombinant PfCDPK4, Kinase-Glo ATP depletion luminescence.

Structures are written as SMILES. A number with no mark means an inactive call. For some of these results: Entries with a potency or affinity are not part of this list. Calls of active or inactive are those of the source. Unless noted, no rule for the calls is given here.

Plasmodium falciparum protein kinase 6 (PK6, PF3D7_1337100), sequence (Q8IDW1 1-305): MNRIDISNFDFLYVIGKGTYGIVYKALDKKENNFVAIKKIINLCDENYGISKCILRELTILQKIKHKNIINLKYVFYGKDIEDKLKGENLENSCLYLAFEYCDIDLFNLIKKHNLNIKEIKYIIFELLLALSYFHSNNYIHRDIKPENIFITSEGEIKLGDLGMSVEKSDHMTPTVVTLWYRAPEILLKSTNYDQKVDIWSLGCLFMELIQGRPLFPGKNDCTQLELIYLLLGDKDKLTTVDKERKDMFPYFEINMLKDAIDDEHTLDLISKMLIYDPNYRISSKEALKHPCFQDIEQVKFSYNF
Calcium-dependent protein kinase 1 (Plasmodium falciparum (isolate 3D7)), sequence (P62344 whole entry, looked up): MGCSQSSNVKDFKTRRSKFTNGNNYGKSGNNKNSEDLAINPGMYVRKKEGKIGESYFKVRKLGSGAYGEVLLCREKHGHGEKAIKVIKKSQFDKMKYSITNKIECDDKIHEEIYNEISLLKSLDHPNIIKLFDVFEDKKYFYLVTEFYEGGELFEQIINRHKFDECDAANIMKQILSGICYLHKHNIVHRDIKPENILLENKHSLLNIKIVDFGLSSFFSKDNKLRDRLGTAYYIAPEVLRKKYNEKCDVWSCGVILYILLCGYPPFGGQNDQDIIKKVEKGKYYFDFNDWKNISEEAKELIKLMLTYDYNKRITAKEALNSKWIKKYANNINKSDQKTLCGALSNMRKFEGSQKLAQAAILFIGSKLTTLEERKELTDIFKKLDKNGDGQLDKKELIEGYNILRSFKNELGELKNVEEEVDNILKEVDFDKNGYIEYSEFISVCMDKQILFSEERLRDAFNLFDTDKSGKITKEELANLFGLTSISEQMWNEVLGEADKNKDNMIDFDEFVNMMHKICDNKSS
L-lactate dehydrogenase (Plasmodium falciparum (isolate CDC / Honduras)), sequence (Q27743 whole entry, looked up): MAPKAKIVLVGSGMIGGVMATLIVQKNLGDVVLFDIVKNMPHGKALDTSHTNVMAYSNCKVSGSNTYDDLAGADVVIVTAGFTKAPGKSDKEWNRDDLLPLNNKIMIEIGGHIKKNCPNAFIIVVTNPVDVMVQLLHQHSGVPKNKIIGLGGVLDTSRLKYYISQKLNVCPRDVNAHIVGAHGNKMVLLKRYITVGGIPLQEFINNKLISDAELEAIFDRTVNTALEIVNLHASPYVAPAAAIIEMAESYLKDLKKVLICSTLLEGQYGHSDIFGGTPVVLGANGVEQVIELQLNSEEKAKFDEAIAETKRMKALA
Calcium-dependent protein kinase 4 (Plasmodium falciparum (isolate 3D7)), sequence (Q8IBS5 whole entry, looked up): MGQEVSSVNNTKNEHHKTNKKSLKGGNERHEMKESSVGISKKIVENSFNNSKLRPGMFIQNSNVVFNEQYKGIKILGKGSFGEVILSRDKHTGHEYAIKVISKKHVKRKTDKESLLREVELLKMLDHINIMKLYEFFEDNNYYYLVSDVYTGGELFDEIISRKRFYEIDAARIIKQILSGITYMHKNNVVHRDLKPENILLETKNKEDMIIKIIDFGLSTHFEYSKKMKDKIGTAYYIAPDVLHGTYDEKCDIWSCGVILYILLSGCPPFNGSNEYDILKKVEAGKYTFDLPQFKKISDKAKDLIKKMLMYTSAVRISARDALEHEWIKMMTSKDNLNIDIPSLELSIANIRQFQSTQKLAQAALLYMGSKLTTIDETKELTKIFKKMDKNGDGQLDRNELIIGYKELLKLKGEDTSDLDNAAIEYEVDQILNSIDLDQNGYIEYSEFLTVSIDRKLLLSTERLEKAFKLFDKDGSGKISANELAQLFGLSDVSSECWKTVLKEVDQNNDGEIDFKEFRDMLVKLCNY
Protein kinase 7 (PK7), Plasmodium falciparum 3D7 (PF3D7_0213400), sequence (Q7YTF7 1-343): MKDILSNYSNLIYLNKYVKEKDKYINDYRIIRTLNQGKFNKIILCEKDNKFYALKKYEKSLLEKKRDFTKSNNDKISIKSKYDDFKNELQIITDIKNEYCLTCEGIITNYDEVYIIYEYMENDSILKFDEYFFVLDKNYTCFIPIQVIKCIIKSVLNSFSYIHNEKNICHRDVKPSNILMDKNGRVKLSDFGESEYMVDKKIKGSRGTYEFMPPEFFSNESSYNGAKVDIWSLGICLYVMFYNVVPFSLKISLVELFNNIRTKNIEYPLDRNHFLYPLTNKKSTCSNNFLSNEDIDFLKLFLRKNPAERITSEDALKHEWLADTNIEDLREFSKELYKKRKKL

As to `Cn1nccc1C(=O)NCCNCc1ccc(-c2cccc(-c3nc4ccc(C(F)(F)F)cc4[nH]3)c2)cc1`, the growth inhibition in test [1] is 99% (active); in test [4], 101% (active). Further, the inhibition in test [2] was 51% (active); in test [3], -8%. Besides, the outcome in test [5], in test [6], in test [7] and in test [8] was inactive.
For the compound `Fc1ccccc1-c1cc(Nc2ccncc2)nc(-c2cccnc2)n1`, the growth inhibition in test [1] is 89% (active); in test [4], 103% (active). Also, the inhibition is 91% (active) in test [2] and 3% in test [3]. For the same compound, the result in test [5], in test [6], in test [7] and in test [8] was inactive.
Consider `CCOC(=O)NCCSC(C)(C)[C@H](NC(=O)[C@H](Cc1cc2ccccc2s1)[C@H](CC)N(O)C=O)C(=O)Nc1nccs1`, for which the growth inhibition in test [1] and in test [4] was 98% (active) throughout. For the same compound, the inhibition is 11% in test [2] and 1% in test [3]. Also, the outcome in test [5], in test [6], in test [7] and in test [8] was inactive.
On to `OC[C@H](Nc1nc(C(Oc2ccccc2)c2ccccc2)nc2[nH]ncc12)c1ccccc1` (stereo not given in full), for which the results for the growth inhibition in test [1] and in test [4] were 45% and 98% (active), respectively. Besides, the values for the inhibition in test [2] and in test [3] were 0% and -4%, respectively. Moreover, the result in test [5], in test [6], in test [7] and in test [8] was inactive.
Take `COc1ccc2nccc([C@@H](O)CN3CCC(NCc4cc5cccc(O)c5c(=O)[nH]4)CC3)c2c1`: the figures for the growth inhibition in test [1] and in test [4] were 66% (active) and 99% (active), respectively. The inhibition in test [2] was 8%; in test [3] it was 3%. For the same compound, the result in test [5], in test [6], in test [7] and in test [8] was inactive.
As for `c1ccc(Oc2ccc(Nc3ccnc(Nc4cccc(CNCCCN5CCOCC5)c4)n3)cc2)cc1`, the growth inhibition in test [1] was 50% (active); in test [4], 100% (active). Also, the inhibition in test [2] and in test [3] was -1% throughout. The result in test [5], in test [6], in test [7] and in test [8] was inactive.
Turning to `CCCCCCCNCCNc1cc(C)nc2ccccc12`, the figures for the growth inhibition in test [1] and in test [4] were 99% (active) and 100% (active), respectively. Further, the inhibition in test [2] was 58% (active); in test [3], -4%. Also, the outcome in test [5], in test [6], in test [7] and in test [8] was inactive.
In the case of `Cc1cccc2[nH]c(-c3ccc(-c4ccc(CN5CCCCC5)cc4)cc3)nc12`, the figures for the growth inhibition in test [1] and in test [4] were 99% (active) and 100% (active), respectively. Besides, the results for the inhibition in test [2] and in test [3] were 27% and -2%, respectively. Besides, the outcome in test [5], in test [6], in test [7] and in test [8] was inactive.
Regarding `COCc1ccccc1C(=O)NCCOc1cc(C)cc(C)c1`, the growth inhibition is 95% (active) in test [1] and 96% (active) in test [4]. Moreover, the inhibition in test [2] is 26%; in test [3] it was 5%. The result in test [5], in test [6], in test [7] and in test [8] was inactive.
`CC(C)CCN1CCC(Oc2ccc(NC(=O)c3ccccc3)cc2Cl)CC1`: the growth inhibition was 88% (active) in test [1] and 87% (active) in test [4]. Further, the inhibition is 17% in test [2] and 5% in test [3]. For the same compound, the outcome in test [5], in test [6], in test [7] and in test [8] was inactive.
As to `CCN(CC)CCCCNc1cc(-c2[nH]c(C(C)(C)C)nc2-c2ccc3cc(OC)ccc3c2)ccn1`, the growth inhibition in test [1] is 76% (active); in test [4], 85% (active). For the same compound, the inhibition is 23% in test [2] and 5% in test [3]. The result in test [5], in test [6], in test [7] and in test [8] was inactive.
As for `CCN(CCCN1CCCCC1)c1cc(C)nc(Nc2ccc(C)c(C)c2)n1`, the growth inhibition was 60% (active) in test [1] and 101% (active) in test [4]. The inhibition in test [2] is 30%; in test [3], -3%. Also, the outcome in test [5], in test [6], in test [7] and in test [8] was inactive.
For `Cc1ccc(-c2nnc(Nc3ccc(OCC(N)=O)cc3)c3ccccc23)cc1S(=O)(=O)NCC1CCCO1` (stereo not given), the growth inhibition in test [1] is 70% (active); in test [4], 92% (active). The inhibition in test [2] is 0%; in test [3], -2%. For the same compound, the outcome in test [5], in test [6], in test [7] and in test [8] was inactive.
With `O=C(Nc1cc(Cl)ccc1Cl)N[C@H]1CCN(CCCCCNC(=O)[C@@H]2C[C@H]2c2ccc(Cl)c(Cl)c2)C1`, the growth inhibition in test [1] was 1%; in test [4], 97% (active). The inhibition in test [2] is 49%; in test [3], 0%. Besides, the result in test [5], in test [6], in test [7] and in test [8] was inactive.
`CC(NCC(O)Cn1c2ccccc2c2ccccc21)c1ccccc1` (stereo not given): the growth inhibition in test [1] is 85% (active); in test [4], 96% (active). For the same compound, the inhibition in test [2] is 37%; in test [3] it was 9%. Further, the result in test [5], in test [6], in test [7] and in test [8] was inactive.
`N#CC(c1ccc(F)cc1)c1ccc2c(C(F)(F)F)cc(C(F)(F)F)nc2n1` (stereo not given): the growth inhibition in test [1] is 89% (active); in test [4], 97% (active). Also, the inhibition in test [2] is 9%; in test [3], 2%. The outcome in test [5], in test [6], in test [7] and in test [8] was inactive.
`CCCCCCCc1c(C)[nH]c2cccc(OC)c2c1=O`: the growth inhibition is 47% in test [1] and 95% (active) in test [4]. In addition, the inhibition is 43% in test [2] and 0% in test [3]. In addition, the result in test [5], in test [6], in test [7] and in test [8] was inactive.
Turning to `CCc1c[nH]c2c(N3CCCC3=O)cc(C(=O)N[C@@H](Cc3ccccc3)[C@H](O)CNC(C)(C)c3cccc(OC)c3)cc12`, the growth inhibition in test [1] is 98% (active); in test [4], 93% (active). Moreover, the results for the inhibition in test [2] and in test [3] were 0% and 2%, respectively. The outcome in test [5], in test [6], in test [7] and in test [8] was inactive.
For the compound `Fc1ccc(OC2CN(c3nccc(NCc4ccccc4Cl)n3)C2)cc1`, the growth inhibition in test [1] is 99% (active); in test [4], 98% (active). Further, the inhibition was -2% in test [2] and 6% in test [3]. The result in test [5], in test [6], in test [7] and in test [8] was inactive.
For `c1ccc(CN2CCC(NCc3ccccc3-c3ccc(CNC4CCCC4)cc3)CC2)cc1`, the growth inhibition is 33% in test [1] and 102% (active) in test [4]. The inhibition in test [2] was 38%; in test [3] it was 1%. For the same compound, the outcome in test [5], in test [6], in test [7] and in test [8] was inactive.

In general, inhibition refers to the drop in the measured response relative to a control, in per cent.
